OTUD3 inh – inhibitors of human OTUD3 deubiquitinase; inhibition, % at 25 µM; hit rate 0.7% among 47,000; purified OTUD3, Ub-rhodamine fluorescence, 2 h; Q5T2D3
USP17 block – inhibitors of human USP17 deubiquitinase; purified USP17, Ub-rhodamine cleavage fluorescence, 3 h; inhibition, % at 50 µM; hit rate 6.5% among 47,000; AID 1645855
USP28 block – inhibitors of human USP28 deubiquitinase | purified USP28, Ub-rhodamine cleavage fluorescence, 30 min | Q96RU2 | hit rate 3% among 47,000 | inhibition, % at 25 µM
USP30 inh – human USP30 deubiquitinase inhibition; Q70CQ3; purified USP30, Ub-rhodamine cleavage fluorescence; inhibition, % at 25 µM; hit rate 5.3% among 47,000; AID 1645860
Target sequence (Q70CQ3 whole entry, looked up): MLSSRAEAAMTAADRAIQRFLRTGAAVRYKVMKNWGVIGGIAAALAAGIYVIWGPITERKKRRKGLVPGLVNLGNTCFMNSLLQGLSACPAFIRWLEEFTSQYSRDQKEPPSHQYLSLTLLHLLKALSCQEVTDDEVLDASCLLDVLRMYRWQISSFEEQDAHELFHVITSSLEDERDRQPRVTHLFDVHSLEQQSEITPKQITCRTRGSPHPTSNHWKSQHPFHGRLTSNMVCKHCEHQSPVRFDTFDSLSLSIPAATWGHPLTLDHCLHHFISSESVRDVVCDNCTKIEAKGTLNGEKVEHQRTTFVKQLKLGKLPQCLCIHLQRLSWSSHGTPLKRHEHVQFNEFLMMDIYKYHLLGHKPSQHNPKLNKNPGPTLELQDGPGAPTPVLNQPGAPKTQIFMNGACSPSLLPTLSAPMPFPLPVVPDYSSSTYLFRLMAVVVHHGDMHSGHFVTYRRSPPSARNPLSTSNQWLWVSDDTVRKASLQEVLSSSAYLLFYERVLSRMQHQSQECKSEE
* hit, by the source's call; / = no result given. Shown are actives, neighbours in structure and some others; about 11% of the full set was active somewhere. Rule as the data show it: active = inhibition above about 30%; inactive = the rest.

SMILES | OTUD3 inh | USP17 block | USP28 block | USP30 inh
CCOC(=N)c1ccc(F)c(Cl)c1 | 6 | 3 | 5 | 12
CCc1ccc(N2C(=O)c3ccccc3C2C(=O)NCc2ccccc2OC)cc1 (stereo not drawn) | 10 | 68* | 23 | 63*
COc1ccccc1NC(=O)c1cc(S(=O)(=O)N2CCCCC2)c(C)n1C | -15 | -6 | -7 | -7
COc1cccc2c1C(=O)c1ccc3c(c1C2=O)C(=O)C[C@@H](C)[C@@H]3O | 8 | 45* | 10 | -8
O=C(CCc1ccccc1)N1CCN(c2nc3c(Cl)cccc3s2)CC1 | 24 | 26 | 21 | 38*
O=C1CN(C(=O)COc2ccc(F)cc2Cl)c2ccccc2N1 | -7 | -8 | -5 | -26
O=C(CSc1ccc(N2CCC(C(=O)NC3CC3)CC2)nn1)Nc1cccc(Cl)c1 | -13 | 38* | -18 | -91
O=C(Nc1cccc(Oc2ccccc2)c1)c1c(F)cccc1F | -20 | -4 | 36* | -23
COc1ccc(NC(=O)CCOc2ccccc2C)cc1S(=O)(=O)Nc1cc(C)ccc1Br | 5 | 6 | 25 | 35*
O=C(Nc1cccc2cccnc12)c1nnn(-c2ccccc2)n1 | 0 | 44* | 0 | 18
COc1ccc(/C=C/C(=O)Nc2ccc3nc(N4CCN(c5ncccn5)CC4)cc(C)c3c2)cc1 | -3 | 43* | 0 | -11
Cc1cccc(C)c1OCC(=O)N(C)Cc1cc(=O)[nH]c2ccccc12 | -3 | 14 | 3 | 12
CCc1nc(SCC(=O)Nc2cc(C)ccc2OC)c2oc3ccccc3c2n1 | 11 | 41* | 3 | 42*
CC(=O)c1ccc(NC(=O)Cc2sc(C)nc2-c2ccc(C)cc2)cc1 | -1 | -5 | 39* | -3
CCC(C)C1C(=O)N2NCCCC2C(=O)N2NCCCC2C(=O)N(C)C(Cc2ccccc2)C(=O)N2CCCC2C(=O)NC(Cc2ccccc2)C(=O)N1O (stereo not drawn) | 14 | 6 | 17 | 26
CCOCCCn1c(-c2ccccc2Cl)nc2nc3ccccc3nc21 | -16 | -33 | -29 | -75
COC(=O)c1sccc1S(=O)(=O)Nc1ncc(C)cc1Br | -2 | 9 | -3 | -20
Cc1cccc(S(=O)(=O)Nc2ccc(CCc3nc4ccc(C)cc4[nH]3)cc2)c1 | -11 | -1 | 36* | 1
COc1ccc(C2CC(c3ccc(C)cc3)n3ncnc3N2C(=O)C2CC2)cc1 (stereo not drawn) | 12 | 20 | 2 | 16
Cc1nc(Nc2ccc(NC(=O)C(C)(C)C)cc2)cc(N2CCOCC2)n1 | 8 | 5 | 5 | 13
O=C(NC1CCCCC1)C1CC(=O)N(c2cccc(-c3noc(-c4cccs4)n3)c2)C1 (stereo not drawn) | 0 | 39* | / | /
CC(C)C(NS(=O)(=O)c1ccc2c(c1)OCCO2)C(=O)OCC(=O)Nc1ccccc1 (stereo not drawn) | -7 | -7 | -6 | -3
CCC(C)(C)NC(=O)C(c1ccc2ncccc2c1)N(C(=O)Cn1nnc2ccccc21)c1cccc(OC)c1 (stereo not drawn) | -19 | -26 | -14 | -20
CC1(C)Cc2c(c(-c3ccco3)nc3sc4c(NCc5ccccn5)ncnc4c23)CO1 | 7 | 38* | 13 | -7
Cc1ccc(NC(=O)C2CCCN(C(=O)c3cc(-c4cccnc4)n[nH]3)C2)cc1 (stereo not drawn) | 4 | 2 | -1 | 2
SMILES | OTUD3 inh | USP17 block | USP28 block | USP30 inh
Cc1noc(-c2cc(=O)n(CC(=O)NCc3ccccc3Cl)c3ccccc23)n1 | -6 | -3 | -14 | -18
O=C(Cn1c(=O)n(-c2ccc(F)cc2)c2ncccc21)NCc1ccccc1 | 7 | 18 | 23 | 9
CCc1cccc(CC)c1NC(=O)COC(=O)c1cc2cccc(OC)c2oc1=O | 6 | 90* | 4 | 39*
COC(=O)c1cc(Br)c(NC(=O)c2ccco2)cc1OC | 18 | 39* | 17 | 20
Cc1ccc(-c2nc3nc(C)c(Cc4ccccc4)c(=O)n3[nH]2)cc1 | 10 | 28 | 5 | 15
COc1ccc(CCNC(=O)CSc2nnc(CNC(=O)COc3ccc(Cl)cc3)o2)cc1OC | 29 | 46* | 25 | 34*
CCOC(=O)c1ccc(Oc2sccc2[N+](=O)[O-])cc1 | 13 | -4 | 5 | -18
Cc1ccc(NC(=O)Cn2cc(C(=O)c3ccccc3)c(=O)c3cc(C)ccc32)cc1 | -1 | 20 | 7 | 12
O=[N+]([O-])c1ccc2[nH]cc(S(=O)(=O)Nc3ccc(Cl)cc3)c2c1 | -10 | -7 | 5 | 4
COc1ccc(-c2cc3n(C)c(C)c(CCC(=O)NCc4ccc(F)cc4)c(=O)n3n2)cc1 | 14 | 66* | 17 | 54*
CCc1ccccc1NC(=O)CSc1nnc(-c2ccccn2)n1-c1ccc(C)cc1 | 21 | 2 | 8 | 35*

Screening data from PubChem.
